Results filed as inconclusive are left out. A number with no mark means an inactive call. The source made the active and inactive calls. Unless noted, the call rests on the fitted dose curve; in most records, active means well fitted curve in the direction sought with a large enough effect; inconclusive means small, poorly fitted or top-dose-only effect, or another doubt; inactive means no such curve, though single readings can be large; an effect the other way counts as inactive or inconclusive. Square brackets hold non-standard residues; d marks the D form. Peptide text beside a SMILES is read from it. ξ: configuration not given here. d(hArg(Et2)) = CCN=C(NCC)NCCCC[C@@H](N)C(=O)O; hArg(Et2) = CCN=C(NCC)NCCCC[C@H](N)C(=O)O; Phe(4-Cl) = N[C@@H](Cc1ccc(Cl)cc1)C(=O)O; ξ2Nal = NC(Cc1ccc2ccccc2c1)C(=O)O; 3Pal = N[C@@H](Cc1cccnc1)C(=O)O; ξP = O=C(O)C1CCCN1

Assay [1] in a line: qHTS for differential inhibitors of proliferation of Plasmodium falciparum line 7G8 (AID 1815).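 Further: parasite growth measured after three days of incubation.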 Further: potency means the concentration at half of the fitted maximal effect. For orientation: qHTS replaces the single test concentration by a dilution series.
Assay [2] is described as follows: qHTS for differential inhibitors of proliferation of Plasmodium falciparum line W2 (AID 1883).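 Further: parasites grown with compound for 72 h before lysis and staining.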 Further: potency means the concentration at half of the fitted maximal effect. The conditions noted are these: Potency: Plasmodium falciparum W2 proliferation inhibition.
The nature of assay [3]: Quantitative high throughput screen for delayed death inhibitors of the malarial parasite plastid, 48 hour incubation (AID 488752). Further: on the % scale 0 is the no-effect control and ±100 the full control effect; nearly all actives have a fitted effect of over 65% in size. Summed up: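 Luciferase-expressing P. falciparum in RBCs, 2% Hct, 0.1% parasitemia final; RPMI 1640 + 0.5% Albumax; 48 h, 37 C, 5% CO2; luminescence readout, signal drop = growth inhibition.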
Assay [4] is described as follows: qHTS for differential inhibitors of proliferation of Plasmodium falciparum line GB4 (AID 1816).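 Further: parasite growth measured after 72 h incubation.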 Further: potency means the concentration at half of the fitted maximal effect. To be noted: Potency: Plasmodium falciparum GB4 proliferation inhibition.
Assay [5] can be described thus: qHTS for differential inhibitors of proliferation of Plasmodium falciparum line 3D7 (AID 1876). Further: potency means the concentration at half of the fitted maximal effect.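 On activity, negative = inhibition: parasite growth measured after three days of culture; 0% = vehicle wells and -100% = reference inhibitor wells.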
Assay [6] can be described thus: qHTS for differential inhibitors of proliferation of Plasmodium falciparum line Dd2 (AID 1882). Further: nearly all actives have a fitted effect of over 65% in size. Further: potency means the concentration at half of the fitted maximal effect. To be noted: Potency: Plasmodium falciparum Dd2 proliferation inhibition. Summed up:
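RBC culture, 0.3% parasitemia / 2.5% Hct final; cpd added by pin tool in DMSO; 72 h, 37 C, 5% CO2; lysis buffer + SYBR Green I, o/n RT dark; FI 485/535; norm. to artemisinin 0.29 uM and DMSO.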

A short description of assay [7]: qHTS for differential inhibitors of proliferation of Plasmodium falciparum line HB3 (AID 1886).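 Further: parasites grown with compound for 72 h before SYBR Green readout.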 Further: potency means the concentration at half of the fitted maximal effect. The conditions noted are these: Potency: Plasmodium falciparum HB3 proliferation inhibition.
Assay [8] can be described thus: qHTS Assay for Modulators of Human Peripheral Myelin Protein 22 (PMP22) Expression/Activity (AID 1967; active means well fitted curve in the direction sought with a large enough effect in the signal ratio; the % refers to the signal ratio;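 further: 0% = untreated cells and 100% end not stated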). Summed up:
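Engineered MSC80 cells, Pmp22-promoter green and EF-alpha red luciferase reporters; 24h compound treatment at 37 °C. Concentration-response fits on green, red and ratio signals, each overlap-corrected, with %Activity normalized to untreated wells.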

The target of assay [9] is RecQ-like DNA helicase BLM (Homo sapiens) (UniProt P54132). Put plainly: qHTS Validation Assay for Inhibitors of Bloom's syndrome helicase (BLM) (AID 2364).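 Further: plate controls were DMSO vehicle for no effect and enzyme-free control for full effect.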 Summed up:
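BLM 50 nM in 25 mM Tris-HCl pH 8.0, 5 mM NaCl, 2 mM MgCl2, 1 mM DTT, 0.01% Tween-20, 2.5 ug/ml poly(dI-dC); 15 min cpd preinc, RT. Start: 200 nM forked DNA + 2 mM ATP (final). TAMRA read, 2 reads 2 h apart.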

For assay [10], the target named is Ubiquitin carboxyl-terminal hydrolase 1 (Homo sapiens) (UniProt O94782). Nature of the assay: Inhibitors of USP1/UAF1: Pilot qHTS (AID 504865). Further: nearly all actives have a fitted effect of over 35% in size. Further: potency means the concentration at half of the fitted maximal effect. Summed up: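 Enzyme-free wells gave the negative control, while test wells held 1nM USP1/UAF1 preincubated with compound for 15 min at room temperature. Ub-Rho at 150nM final started the reaction, and fluorescence at 480/540 nm was recorded kinetically.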
Chain of Ubiquitin carboxyl-terminal hydrolase 1 (Homo sapiens) (O94782 whole entry, looked up): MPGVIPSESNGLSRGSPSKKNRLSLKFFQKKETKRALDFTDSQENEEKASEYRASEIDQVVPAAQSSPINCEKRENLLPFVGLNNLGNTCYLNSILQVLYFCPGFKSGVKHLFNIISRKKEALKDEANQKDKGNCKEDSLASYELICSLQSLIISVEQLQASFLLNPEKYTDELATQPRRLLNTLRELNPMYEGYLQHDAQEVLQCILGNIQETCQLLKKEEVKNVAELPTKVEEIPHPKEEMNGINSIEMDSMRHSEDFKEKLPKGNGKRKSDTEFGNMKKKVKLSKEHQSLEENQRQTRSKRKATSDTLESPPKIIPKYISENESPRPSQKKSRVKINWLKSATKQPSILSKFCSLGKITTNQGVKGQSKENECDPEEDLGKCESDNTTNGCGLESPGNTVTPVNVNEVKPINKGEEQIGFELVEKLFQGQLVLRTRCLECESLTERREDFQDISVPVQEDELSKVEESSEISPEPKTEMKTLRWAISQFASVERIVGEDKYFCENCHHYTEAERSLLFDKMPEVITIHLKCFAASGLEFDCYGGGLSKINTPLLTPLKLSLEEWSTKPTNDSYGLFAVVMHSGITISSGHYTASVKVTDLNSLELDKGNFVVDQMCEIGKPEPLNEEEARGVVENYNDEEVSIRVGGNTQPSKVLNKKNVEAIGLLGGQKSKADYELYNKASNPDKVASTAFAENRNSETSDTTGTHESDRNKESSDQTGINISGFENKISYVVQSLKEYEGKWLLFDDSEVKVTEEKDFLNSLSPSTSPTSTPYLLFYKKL

Assay [11] has as its target Voltage-gated inwardly rectifying potassium channel KCNH2 (Homo sapiens) (UniProt Q12809). Nature of the assay: qHTS Assay for Small Molecule Inhibitors of the Human hERG Channel Activity (AID 588834).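 Further: top concentration of the series differs between compounds; on the % scale 0 is the no-effect control and ±100 the full control effect; lower thallium flux fluorescence means stronger hERG block; nearly all actives have a fitted effect of over 50% in size.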 Summed up:
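Homogeneous FluxOR thallium flux assay using hERG-expressing U2OS cells (BacMam). Compound treatment about 10 minutes preceded stimulation; reduced fluorescence taken as channel block.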

Assay [12] concerns the target Luciferin 4-monooxygenase (Photinus pyralis) (UniProt P08659). Put plainly: Biochemical firefly luciferase enzyme assay for NPC (AID 624030).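 Further: purified P. pyralis luciferase at 10 nM with luciferin and ATP substrate; 0% = DMSO and -100% = full luciferase inhibition by PTC124 control; nearly all actives have a fitted effect of over 70% in size.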 Summed up:
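Counter-screen for direct inhibition of the luciferase enzyme by approved-drug library compounds, run at 10 nM enzyme in 50 mM Tris acetate (final). Luminescence was read within 5 min of enzyme-buffer addition and normalized to PTC124 versus DMSO (0%).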

The target of assay [13] is Phospholipid hydroperoxide glutathione peroxidase GPX4 (Homo sapiens) (UniProt P36969). Nature of the assay: Primary qHTS Assay for Inhibitors of Recombinant Selenoprotein Glutathione Peroxidase 4 (GPX4) (AID 1845192). Further: nearly all actives have a fitted effect of over 65% in size. Further: potency means the concentration at half of the fitted maximal effect. Summed up:
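qHTS, GR-coupled: GPX4 200 nM + cpd 30 min RT → GSH 1 mM, NADPH 0.5 mM, GR 100 nM → CHP 0.5 mM start; fluor 340/450 at t0 and t15 min; no-enzyme wells as control.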

Assay [14] in a line: qHTS profiling for inhibitors of Plasmodium falciparum proliferation (AID 504749).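 Further: 0% = DMSO vehicle and full inhibition = artemisinin control; nearly all actives have a fitted effect of over 60% in size.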 To be noted: P. falciparum in erythrocytes, SYBR Green DNA, 72 h, at 28.7 µM (top of the series). Summed up:
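Fluorescence of SYBR Green-bound parasite DNA, read at 485/535 nm, served as the growth measure. Infected erythrocytes were cultured with compound 72 h; artemisinin (0.29 uM) and DMSO wells defined the normalization range.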

A short description of assay [15]: Confirmatory qHTS to identify inhibitors of SARS-CoV-2 cell entry (AID 1645844; calls by dose curve; further: nearly all actives have a fitted effect of over 45% in size; further: potency means the concentration at half of the fitted maximal effect; on activity, negative = inhibition: on the % scale 0 is the no-effect control and ±100 the full control effect). Summed up: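 Using stable human ACE2 Expi293F cells, compounds preincubated 1 hr before spike pseudoparticle infection; luciferase signal after 48 hr at 37C, 5% CO2, normalised to spike PP and no-fusion-protein PP wells.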
Assay [16] is described as follows: VSVG counterscreen qHTS to identify inhibitors of SARS-CoV-2 cell entry (AID 1645847; calls by dose curve; further: nearly all actives have a fitted effect of over 65% in size; further: potency means the concentration at half of the fitted maximal effect). Summed up:
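Entry of VSV-G pseudotyped particles into human ACE2-expressing HEK293 cells was measured by luciferase luminescence 48 h after infection, with compound added 1 h beforehand.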

Chain of Voltage-gated inwardly rectifying potassium channel KCNH2 (Homo sapiens) (Q12809 whole entry, looked up): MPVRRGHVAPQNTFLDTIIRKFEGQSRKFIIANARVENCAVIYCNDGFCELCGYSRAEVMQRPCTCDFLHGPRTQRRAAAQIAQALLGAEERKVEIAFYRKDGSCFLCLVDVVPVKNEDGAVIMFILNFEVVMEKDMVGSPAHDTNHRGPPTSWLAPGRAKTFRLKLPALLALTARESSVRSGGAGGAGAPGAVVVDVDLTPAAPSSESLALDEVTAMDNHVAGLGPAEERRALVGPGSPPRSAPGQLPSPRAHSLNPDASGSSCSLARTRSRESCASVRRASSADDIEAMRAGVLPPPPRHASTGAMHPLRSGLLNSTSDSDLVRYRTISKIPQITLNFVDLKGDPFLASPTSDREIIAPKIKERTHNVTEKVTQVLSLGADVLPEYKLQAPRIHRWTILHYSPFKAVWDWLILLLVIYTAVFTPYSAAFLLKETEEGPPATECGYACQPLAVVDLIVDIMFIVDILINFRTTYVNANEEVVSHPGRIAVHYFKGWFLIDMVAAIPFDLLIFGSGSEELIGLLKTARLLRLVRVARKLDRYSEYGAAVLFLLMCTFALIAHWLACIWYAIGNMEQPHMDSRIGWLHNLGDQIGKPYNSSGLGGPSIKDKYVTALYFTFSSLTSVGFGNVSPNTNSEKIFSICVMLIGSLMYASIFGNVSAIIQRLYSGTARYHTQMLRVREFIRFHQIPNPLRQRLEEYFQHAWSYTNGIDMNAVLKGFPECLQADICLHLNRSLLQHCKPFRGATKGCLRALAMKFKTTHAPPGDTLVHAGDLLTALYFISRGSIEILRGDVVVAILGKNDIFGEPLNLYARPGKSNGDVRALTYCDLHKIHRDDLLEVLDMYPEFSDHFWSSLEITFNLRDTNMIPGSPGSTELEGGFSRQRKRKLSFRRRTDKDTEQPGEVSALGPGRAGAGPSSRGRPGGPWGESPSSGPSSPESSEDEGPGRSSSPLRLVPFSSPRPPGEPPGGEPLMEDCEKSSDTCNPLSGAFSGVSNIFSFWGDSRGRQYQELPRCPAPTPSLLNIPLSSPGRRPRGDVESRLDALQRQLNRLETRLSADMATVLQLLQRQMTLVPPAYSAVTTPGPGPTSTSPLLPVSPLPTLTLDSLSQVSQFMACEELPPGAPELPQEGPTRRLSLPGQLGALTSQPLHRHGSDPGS
Chain of Luciferin 4-monooxygenase (Photinus pyralis) (P08659 whole entry, looked up): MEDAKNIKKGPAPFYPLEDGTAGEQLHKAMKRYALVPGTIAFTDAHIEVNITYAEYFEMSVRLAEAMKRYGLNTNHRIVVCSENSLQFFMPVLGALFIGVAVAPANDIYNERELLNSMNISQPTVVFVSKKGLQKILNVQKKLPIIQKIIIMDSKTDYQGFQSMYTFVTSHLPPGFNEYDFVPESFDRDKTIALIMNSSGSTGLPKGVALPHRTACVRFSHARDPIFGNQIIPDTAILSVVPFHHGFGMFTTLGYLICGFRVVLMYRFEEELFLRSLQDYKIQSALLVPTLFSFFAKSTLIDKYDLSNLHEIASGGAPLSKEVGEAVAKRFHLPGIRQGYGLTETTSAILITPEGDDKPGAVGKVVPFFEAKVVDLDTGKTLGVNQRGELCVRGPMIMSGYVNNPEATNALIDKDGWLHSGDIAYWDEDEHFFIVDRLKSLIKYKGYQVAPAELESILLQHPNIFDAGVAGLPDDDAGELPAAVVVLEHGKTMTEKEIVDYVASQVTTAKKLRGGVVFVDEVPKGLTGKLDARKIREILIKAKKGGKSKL
Chain of Phospholipid hydroperoxide glutathione peroxidase GPX4 (Homo sapiens) (P36969 whole entry, looked up): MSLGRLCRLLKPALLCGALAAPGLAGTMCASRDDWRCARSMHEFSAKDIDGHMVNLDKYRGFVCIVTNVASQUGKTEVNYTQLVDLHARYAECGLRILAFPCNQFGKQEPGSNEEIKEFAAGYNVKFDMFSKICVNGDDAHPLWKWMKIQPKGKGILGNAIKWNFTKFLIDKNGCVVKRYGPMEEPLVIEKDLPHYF
Chain of RecQ-like DNA helicase BLM (Homo sapiens) (P54132 whole entry, looked up): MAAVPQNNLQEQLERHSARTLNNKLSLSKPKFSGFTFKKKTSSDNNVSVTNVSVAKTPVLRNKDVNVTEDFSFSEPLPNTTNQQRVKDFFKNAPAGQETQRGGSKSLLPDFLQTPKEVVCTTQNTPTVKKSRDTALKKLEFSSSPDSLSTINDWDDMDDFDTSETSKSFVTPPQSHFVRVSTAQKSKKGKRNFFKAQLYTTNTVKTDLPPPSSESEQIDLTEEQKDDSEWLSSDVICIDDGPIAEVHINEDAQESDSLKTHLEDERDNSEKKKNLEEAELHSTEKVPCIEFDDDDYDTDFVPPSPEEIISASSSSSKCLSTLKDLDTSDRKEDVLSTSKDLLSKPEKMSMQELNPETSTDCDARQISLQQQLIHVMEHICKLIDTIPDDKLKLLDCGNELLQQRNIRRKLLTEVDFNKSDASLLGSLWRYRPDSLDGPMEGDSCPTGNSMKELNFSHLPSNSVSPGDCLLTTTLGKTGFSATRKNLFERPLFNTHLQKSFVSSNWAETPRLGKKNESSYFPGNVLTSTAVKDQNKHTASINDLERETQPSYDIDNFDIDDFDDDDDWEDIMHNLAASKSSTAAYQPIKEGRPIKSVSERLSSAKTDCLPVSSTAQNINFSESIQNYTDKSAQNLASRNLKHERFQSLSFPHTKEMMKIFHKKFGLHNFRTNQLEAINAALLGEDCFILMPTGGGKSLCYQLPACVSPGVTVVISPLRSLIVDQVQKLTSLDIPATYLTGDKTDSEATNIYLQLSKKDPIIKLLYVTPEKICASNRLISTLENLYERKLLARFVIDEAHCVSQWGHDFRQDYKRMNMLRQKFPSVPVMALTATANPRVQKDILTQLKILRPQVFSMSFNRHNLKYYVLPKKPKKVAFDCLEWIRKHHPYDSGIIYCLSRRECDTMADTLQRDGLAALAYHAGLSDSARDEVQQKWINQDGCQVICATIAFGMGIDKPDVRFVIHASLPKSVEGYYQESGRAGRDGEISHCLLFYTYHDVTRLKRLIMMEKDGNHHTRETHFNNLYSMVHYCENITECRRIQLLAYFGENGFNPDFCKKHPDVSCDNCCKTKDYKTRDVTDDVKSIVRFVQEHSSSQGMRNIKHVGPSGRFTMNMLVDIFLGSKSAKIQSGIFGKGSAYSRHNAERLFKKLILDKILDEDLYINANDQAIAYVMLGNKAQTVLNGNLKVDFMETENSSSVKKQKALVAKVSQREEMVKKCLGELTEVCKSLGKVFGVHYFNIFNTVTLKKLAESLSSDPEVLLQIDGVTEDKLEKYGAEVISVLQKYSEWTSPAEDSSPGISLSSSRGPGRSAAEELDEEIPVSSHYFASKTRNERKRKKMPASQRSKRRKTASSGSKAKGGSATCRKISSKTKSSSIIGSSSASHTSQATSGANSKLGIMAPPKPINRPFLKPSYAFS

Consider `CC1Cc2cc3c(cc2C(c2ccc(N)cc2)=NN1)OCO3` (centres undefined), for which the Potency in assay [1] was 12.6 µM (active); in assay [2], 2.24 µM (active). Moreover, in assay [3], the Potency result is “inactive”.

As for `C[C@H]1C2Cc3ccc(O)cc3[C@]1(C)CCN2CC1CC1`, the Potency is 11.2 µM (active) in assay [4], 7.94 µM (active) in [6] and 2.82 µM (active) in assay [2]. In addition, the Potency result in assay [5], in [7], in [3], in assay [10], in [11] and in [12] was “inactive” throughout. Besides, the compound was classed as inactive in assay [8] and in assay [9].

For `CC[C@@H](CO)NC(=O)[C@H]1C=C2c3cccc4c3c(cn4C)C[C@H]2N(C)C1`, in assay [10], the Potency was 35.5 µM (active). The Potency result in [11] was “inactive”.

`CCCN1CCC[C@@H](c2cccc(C#N)c2)C1`: the Potency entry in assay [5], in assay [6], in [7], in assay [3] and in assay [11] was “inactive” throughout. The Potency in assay [2] was 11.2 µM (active). Also, the compound was called inactive in [8].

Turning to `CCC(CO)NC(=O)[C@@H]1C=C2c3cccc4[nH]cc(c34)C[C@H]2N(C)C1` (some centres undefined), the Potency was 10 µM (active) in assay [1], 14.1 µM (active) in assay [5], 12.6 µM (active) in assay [2] and 10 µM (active) in assay [7]. Moreover, the Potency result in [3] and in assay [11] was “inactive” each time.

With `NC(Cn1ccc(=O)[nH]c1=O)C(=O)O` (centres undefined), the Potency result in assay [1], in assay [4], in assay [5], in assay [6], in assay [2] and in assay [7] was “inactive” each time. Further, the Potency result in assay [3] and in assay [11] was “inactive” each time. For the same compound, the compound was called inactive in [8].

`CC12CCC3C(CCC4=C(O)C(=O)CCC43C)C1CCC2=O` (centres undefined): the Potency result in assay [4], in assay [5], in [6], in assay [3], in assay [10] and in assay [11] was “inactive” in each case. The Potency result in assay [12] was “inactive”. Moreover, the result in [8] and in assay [9] was inactive.

Take `CCOC(=O)C=C(C)C=CC[C@@H](C)CCCC(C)C`: the Potency result in [13] was “inactive”.

With `CNC(C)[C@@H](O)c1ccc(O)cc1` (some centres undefined), the Potency result in assay [10], in assay [12] and in assay [13] was “inactive” each time. In addition, the activity, negative = inhibition in assay [14] (parasite line A) was 1.09%; in assay [14] (parasite line B) it was 3.21%.

On to `NCCNc1ccc(NCCN)c2c1C(=O)c1ccncc1C2=O`, for which the Potency in assay [15] was 1.52 µM (active); in [16], 3.04 µM (active).

Regarding `CC1(C)[C@H](C=C(Cl)Cl)[C@@H]1C(=O)OCc1c(F)c(F)cc(F)c1F`, the Potency entry in assay [13] is “inactive”.

Take `CC(Cc1ccc2c(c1)OCO2)NCC(O)c1ccc(O)c(O)c1` (centres undefined): in assay [13], the Potency is 15.8 µM (active).

In the case of `CCCCN=C(N)NC(=N)N`, the call in [15] was inactive.

`CO[C@@H]1[C@H](C)OC(O[C@H]2CC(Oc3cc4cc5c(c(O)c4c(O)c3C)C(=O)[C@@H](OC3C[C@@H](OC4C[C@H](OC6C[C@](C)(O)[C@@H](OC(C)=O)[C@H](C)O6)[C@@H](O)[C@H](C)O4)[C@H](O)[C@@H](C)O3)[C@H]([C@@H](OC)C(=O)[C@@H](O)[C@H](C)O)C5)O[C@@H](C)[C@H]2OC(C)=O)C[C@@H]1O` (some centres undefined): the Potency was 0.0215 µM (active) in assay [15] and 0.0482 µM (active) in assay [16].

On to `CCCCCCCCCCCCCCCCCCCCCC(=O)Nc1ccn([C@@H]2O[C@H](CO)[C@@H](O)[C@@H]2O)c(=O)n1`, for which the Potency entry in [15] and in [16] was “inactive” throughout.

`O1[As]2O[As]1O2`: the Potency is 19.2 µM (active) in assay [15] and 15.2 µM (active) in [16]. The Potency entry in [13] was “inactive”.

Turning to `C=C1C[C@@H]2CC[C@@]34C[C@H]5O[C@H]6[C@@H](O3)[C@H]3O[C@H](CC[C@@H]3O[C@H]6[C@H]5O4)CC(=O)C[C@@H]3[C@@H](OC)[C@@H](C[C@H](O)CN)O[C@H]3C[C@H]3O[C@@H](CC[C@@H]1O2)C[C@@H](C)C3=C`, the Potency is 0.221 µM (active) in [15] and 0.111 µM (active) in [16].

With `CCNC(=NCCCC[C@H](NC(=O)[C@H](CC(C)C)NC(=O)[C@@H](CCCCN=C(NCC)NCC)NC(=O)[C@@H](Cc1ccc(O)cc1)NC(=O)[C@@H](CO)NC(=O)[C@H](Cc1cccnc1)NC(=O)[C@H](Cc1ccc(Cl)cc1)NC(=O)C(Cc1ccc2ccccc2c1)NC(C)=O)C(=O)N1CCCC1C(=O)N[C@H](C)C(N)=O)NCC` (some centres undefined) (Ac-[ξ2Nal][Phe(4-Cl)][3Pal][dS][dY][d(hArg(Et2))]L[hArg(Et2)][ξP][dA]-NH2), the Potency was 1.21 µM (active) in assay [15] and 0.857 µM (active) in [16].

The record behind these values is PubChem BioAssay (NCATS).
